Measurements taken from PubChem BioAssay.
Values joined by “and” are separate entries in the source; they are usually repeats but may differ in a detail not shown here. Equal entries are not always repeated. Inconclusive results are not listed. Active and inactive are the calls of the source.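 The calls were made as follows, unless noted: active = normalized viability below 100% at a tested concentration; inactive = the rest.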

Columns and labels:
[1] = viability loss in pontine glioma line – cell-based, SU-DIPG-XXV, MIPE5.0, CellTiter-Glo, qHTS, dose response (AID 1347065; cut-off not given, nearly all actives have AC50 up to about 26 µM;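 also: cells exposed to compound for 48 hours before ATP readout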); conditions: CellTiter-Glo ATP luminescence
[2] = SU-DIPG-VI glioma cell viability, MIPE4.0 library, CellTiter-Glo luminescence, qHTS (AID 1347066; cut-off not given, nearly all actives have AC50 up to about 30 µM;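 also: cells exposed to compound for 48 hours before readout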); conditions: CellTiter-Glo ATP luminescence
[3] = SU-DIPG-XXV glioma cell viability, MIPE5.0 library, qHTS (AID 1347068; cut-off not given, nearly all actives have IC50 up to about 30 µM)
[4] = sensitizers of A549 cells to miR-34 induction, primary screen, imaging, A549 dox-inducible miR-34, nuclei and caspase counts (AID 1347080;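 active = compounds whose cell count with miR-34 switched on is under 0.7 times the count with it off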); conditions: A549 miR-34 inducible, Hoechst nuclei count, 48 h
[5] = modifiers of HSF1 nuclear foci, imaging, Selleck Cancer Library (AID 1347162; in the data active = plate-normalised HSF1 focus index below about 0.46); conditions: human cells, at 10 µM; SSMD: measured here: HSF1 foci SSMD mean; cell count: measured here: cell number; plate-normalised HSF1 focus index: stronger effect = lower value
[6] = survival rescue of mitochondrial mutant cells in low glucose, primary screen, MELAS cybrids, Rieske KO mouse fibroblasts, CellTiter-Glo (AID 1508586;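 active = mean z-score across replicates of 1.96 or higher in either the MELAS or the Rieske mutant cell line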;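 also: z relative to plate mean and SD of compound and empty wells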)
[7] = ovarian cancer cell viability with rucaparib, profiling panel, oncology-focused library, rucaparib conditional (AID 1508598); conditions: patient-derived ovarian cancer cells, CellTiter-Glo viability, 144 h, stronger effect = lower value

O=NN(CCCl)C(=O)NC1CCCCC1
active: viability ([7]; at 0.000305 µM, OCI-P5x cells, with rucaparib 20 µM, 100% = cells with rucaparib alone) 87.5% | viability ([7]; at 0.00122 µM, OCI-P5x cells, with rucaparib 20 µM, 100% = cells with rucaparib alone) 100% | viability ([7]; at 0.00488 µM, OCI-P5x cells, with rucaparib 20 µM, 100% = cells with rucaparib alone) 94.7% | viability ([7]; at 0.0195 µM, OCI-P5x cells, with rucaparib 20 µM, 100% = cells with rucaparib alone) 97.1% | viability ([7]; at 0.0781 µM, OCI-P5x cells, with rucaparib 20 µM, 100% = cells with rucaparib alone) 97.7% | viability ([7]; at 1.25 µM, OCI-P5x cells, with rucaparib 20 µM, 100% = cells with rucaparib alone) 90.9%
6620: cell count [5]
7170 and 7550: cell count ([4]; measured here: total cells with miR-34 induction, stronger effect = lower value)
8750 and 8760: cell count ([4]; measured here: total cells without miR-34 induction)
inactive: outcome [1] | outcome [2] | outcome [3] | fold change ([4]; stronger effect = lower value, cell number ratio, induced over uninduced) 0.819 and 0.861 | plate-normalised HSF1 focus index [5] 1.01 | z-score ([6]; MELAS cybrid survival, CellTiter-Glo 48 h, stronger effect = higher value) -0.38 and -0.0882 | viability ([7]; at 0.000305 µM, OCI-C5x cells, with rucaparib 10 µM, 100% = cells with rucaparib alone) 106% | viability ([7]; at 0.000305 µM, OCI-C5x cells, without rucaparib) 116% | viability ([7]; at 0.000305 µM, OCI-P5x cells, without rucaparib) 105% | viability ([7]; at 0.00122 µM, OCI-C5x cells, with rucaparib 10 µM, 100% = cells with rucaparib alone) 106% | viability ([7]; at 0.00122 µM, OCI-C5x cells, without rucaparib) 123% | viability ([7]; at 0.00122 µM, OCI-P5x cells, without rucaparib) 107% | viability ([7]; at 0.00488 µM, OCI-C5x cells, with rucaparib 10 µM, 100% = cells with rucaparib alone) 107% | viability ([7]; at 0.00488 µM, OCI-C5x cells, without rucaparib) 120% | viability ([7]; at 0.00488 µM, OCI-P5x cells, without rucaparib) 109% | viability ([7]; at 0.0195 µM, OCI-C5x cells, with rucaparib 10 µM, 100% = cells with rucaparib alone) 121% | viability ([7]; at 0.0195 µM, OCI-C5x cells, without rucaparib) 122% | viability ([7]; at 0.0195 µM, OCI-P5x cells, without rucaparib) 116% | viability ([7]; at 0.0781 µM, OCI-C5x cells, with rucaparib 10 µM, 100% = cells with rucaparib alone) 107% | viability ([7]; at 0.0781 µM, OCI-C5x cells, without rucaparib) 121% | viability ([7]; at 0.0781 µM, OCI-P5x cells, without rucaparib) 112% | viability ([7]; at 0.313 µM, OCI-C5x cells, with rucaparib 10 µM, 100% = cells with rucaparib alone) 113% | viability ([7]; at 0.313 µM, OCI-C5x cells, without rucaparib) 119% | viability ([7]; at 0.313 µM, OCI-P5x cells, with rucaparib 20 µM, 100% = cells with rucaparib alone) 103% | viability ([7]; at 0.313 µM, OCI-P5x cells, without rucaparib) 119% | viability ([7]; at 1.25 µM, OCI-C5x cells, with rucaparib 10 µM, 100% = cells with rucaparib alone) 115% | viability ([7]; at 1.25 µM, OCI-C5x cells, without rucaparib) 125% | viability ([7]; at 1.25 µM, OCI-P5x cells, without rucaparib) 108% | viability ([7]; at 5 µM, OCI-C5x cells, with rucaparib 10 µM, 100% = cells with rucaparib alone) 118%
0.27: SSMD [5]
1.64 and 1.87: fold change ([4]; measured here: relative caspase fold change +Dox/-Dox)
0.628 and -0.815: z-score ([6]; Rieske KO mouse fibroblast survival, CellTiter-Glo 72 h)
